Measured values: the supplement of paper PMC6555819

Legend:
Experiment in all cases: PBM binding z-score (relative to random genomic background probes); higher = stronger binding; sequences stand for … in GC…GCGATTGACAGCGTAGAATGAAGG
[1] = system: RARb homodimer (NR concentration 270 nM)
Summary of the method: (§1)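 Random background probes are the reference for binding z-scores. These scores derive from regression-normalized fluorescence on custom Agilent 4×180K protein-binding microarrays incubated 1 h with ligand-free nuclear receptor dimers. Binding was detected with antibodies against each partner (one per run).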

[2] = system: RARg:RXRa (NR concentration 270 nM, RXRa partner concentration 90 nM)
Summary of the method: as §1

[3] = system: RARg homodimer (NR concentration 270 nM)
Summary of the method: as §1

[4] = system: RXRa DBDmut IVT, anti-RXR (DBD mutation: RXRa K156A/R161A, NR concentration 90 nM)
Summary of the method: as §1

[5] = system: RXRa homodimer (NR concentration 180 nM)
Summary of the method: as §1

[6] = system: THRa:RXRa (NR concentration 90 nM, RXRa partner concentration 90 nM)
Summary of the method: as §1

[7] = system: THRa homodimer (NR concentration 90 nM)
Summary of the method: as §1

[8] = system: VDR homodimer (NR concentration 270 nM)
Summary of the method: as §1

| Sequence | PBM binding z-score [1] | PBM binding z-score [2] | PBM binding z-score [3] | PBM binding z-score [4] | PBM binding z-score [5] | PBM binding z-score [6] | PBM binding z-score [7] | PBM binding z-score [8] |
| --- | --- | --- | --- | --- | --- | --- | --- | --- |
| GCTTGGAGATCAAGGTTAAGAAAGACTAAGCTAA | 0.301 | 0.332 | 0.139 | -0.28 | 1 | 1.16 | -0.468 | 0.0219 |
| TCTTGTAGATCAATAGAGGTTAAGAATGTGCGCT | 1.06 | 0.814 | 0.559 | 0.783 | 1.38 | 2.15 | -0.391 | 0.277 |
| TCATATAGGTAATTGCTAGGTGAAAGTCCGATCT | 0.402 | 0.393 | 0.128 | 1.47 | 0.589 | 1.44 | 0.689 | 0.282 |
| AATACAGGGTCACTAGGCCAGACTAGGTACGAAT | 3.25 | 5.28 | 4.68 | 2.72 | 5.35 | 3.44 | 1.22 | 2.17 |
| GGAACGAGGGCAAGTTGATAGGAGAGTTTGATGG | 1.61 | 1.72 | 2.08 | 2.4 | 0.681 | 1.27 | 0.249 | 2.23 |
| ATCTCTAGGTAAAAGTTCAGTAAATCCCGAGGAT | 2.41 | 1.83 | 1.94 | 0.937 | 1.61 | 1.38 | 0.269 | 2.01 |
| ATCTCTACGTAACCAAGTTCAGTGAATGCCGAAC | 1.18 | 0.251 | 0.741 | 0.846 | 0.369 | 0.592 | 0.325 | 2.27 |
| ACTTTTAGTTGAGACGAGGGCAACCGATAGGTTG | 1.35 | 0.942 | 1.03 | 0.926 | 0.7 | 2.53 | 0.433 | 1.02 |
| TAGCCTAGGTCATTCAGGGGCCAGTATCGAAAGC | 3.55 | 5.82 | 4.73 | 1.96 | 3.05 | 3.47 | 0.885 | 1.48 |
| CCTACTGGGCCAAAGTTCATTGATTCCAATGCTC | 3.34 | 3.23 | 2.56 | 2.37 | 2.73 | 1.44 | 0.0374 | 3.96 |
| AGAACGAGGGCACGCTGAGTTGTTAGCAGAGTAG | 1.16 | 1.85 | 2.11 | 1.95 | 1.55 | 1.73 | -0.0744 | 1.29 |
| GGACCAAGGTGAATAGGTCGTTGATGAGTAGGCG | 1.93 | 2.62 | 1.51 | -0.31 | 1.81 | 1.91 | 0.417 | 0.294 |
| CCTGCTAGATCATGGTCAGCTAATCTACAGTATG | -0.429 | -0.127 | 0.142 | 0.516 | -0.185 | -0.68 | -1.23 | -0.86 |
| CGTAGCAGGCCAATCTGGGTCACTCAAGGCTTGA | 1.95 | 0.96 | 1.26 | 0.317 | 0.616 | 3.65 | 0.645 | -0.295 |
| CGAACGAGGGCATGAGTAGATAGCAAATGCCGAT | 0.586 | 1.22 | 1.57 | 2.03 | 0.713 | 0.742 | -0.437 | 0.55 |
| ATCTCTAGGTAAAGTTCAGTGAAAGATCGATAGA | 2.65 | 2.18 | 2.77 | 1.72 | 1.42 | 1.24 | 0.317 | 2.53 |
| TCTGCTAGGTCAACGCTGGTCAGCTAATCTGCTA | 3.46 | 4.21 | 5.26 | 0.991 | 2.33 | 3.52 | 0.43 | -0.576 |
| GCAAGTTGGTCAGTAAAAGGTCACACACCGGTCG | 5.2 | 5.36 | 4.48 | 0.685 | 5.47 | 3.61 | 1.82 | 1.96 |
| TTACCAAGGCGAAAGGTCGTTGATGCACGCCTTG | 1.7 | 2.04 | 1.11 | 0.253 | 2.66 | 1.44 | -0.366 | 1.13 |
| TGTCAAAGTTCAAAGTTAACGTAAGTATCCACAC | 3.88 | 5.8 | 5.72 | 4.53 | 5.86 | 2.62 | 0.00571 | 4.02 |
| CGAACGAGGGCAGGAGTTGATAGCAAATGCCGAT | 0.754 | 0.906 | 1.13 | 0.67 | 0.365 | 0.403 | -0.595 | 0.281 |
| TCTCGGAGGACACGAAGGTCTGAGCTTTCCAGAG | 0.657 | 0.331 | 1.01 | 0.323 | -0.0356 | 1.12 | 0.262 | -0.384 |
| GATACAGGGTCTGCTAGAGGCCAGAGTATGGAAA | 0.393 | 0.857 | 0.279 | -0.877 | -0.0451 | -0.093 | -0.687 | -0.39 |
| CCTCTGAGGACAGAAGGTCAGAGCTGTCCGCTTT | 3.74 | 3.76 | 3.58 | 1.08 | 2 | 3.4 | 1.58 | 0.647 |
| TCTCGGAGGACACGAAAGGTCAGAGTTCGACATC | 5.05 | 5.04 | 5.71 | 1.45 | 5.12 | 3.77 | 1.57 | 3.65 |
| CGAACTAGGTCATCGACAGGACAGTGAATAGTAA | 2.75 | 4.84 | 4.87 | 2.2 | 2.72 | 3.06 | 0.98 | 1.39 |
| CCGACTGGGCCATCAGGTCATTGATATCAACGTT | 2.62 | 2.06 | 1.8 | 0.194 | 1.38 | 3.17 | 2.95 | 1.67 |
| TGAATGAGGTTAAAGATCAAGGAACGTGGCGTCG | 0.599 | 2.57 | 1.35 | 1.24 | 4.06 | 2.41 | 0.289 | 0.251 |
